Test results reported in article PMC4336329 (PLoS ONE, 2015).
Among all 310,000 compounds or so, about 14,000 (4.5%) showed an effect of 50% or more. Effects have a minus sign here. The list comes from a sample in which strong results are over-represented; it also holds similar structures and randomly drawn compounds.

molecular target: human ether-à-go-go-related gene (hERG) potassium channel (human, UniProt Q12809); experiment: primary screen, population patch clamp on CHO cells stably expressing hERG; higher = less effect of the substance
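Also: peak tail current of the secondary pulse compared with the same well before compound.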

Sequence of human ether-à-go-go-related gene (hERG) potassium channel (Q12809 whole entry, looked up): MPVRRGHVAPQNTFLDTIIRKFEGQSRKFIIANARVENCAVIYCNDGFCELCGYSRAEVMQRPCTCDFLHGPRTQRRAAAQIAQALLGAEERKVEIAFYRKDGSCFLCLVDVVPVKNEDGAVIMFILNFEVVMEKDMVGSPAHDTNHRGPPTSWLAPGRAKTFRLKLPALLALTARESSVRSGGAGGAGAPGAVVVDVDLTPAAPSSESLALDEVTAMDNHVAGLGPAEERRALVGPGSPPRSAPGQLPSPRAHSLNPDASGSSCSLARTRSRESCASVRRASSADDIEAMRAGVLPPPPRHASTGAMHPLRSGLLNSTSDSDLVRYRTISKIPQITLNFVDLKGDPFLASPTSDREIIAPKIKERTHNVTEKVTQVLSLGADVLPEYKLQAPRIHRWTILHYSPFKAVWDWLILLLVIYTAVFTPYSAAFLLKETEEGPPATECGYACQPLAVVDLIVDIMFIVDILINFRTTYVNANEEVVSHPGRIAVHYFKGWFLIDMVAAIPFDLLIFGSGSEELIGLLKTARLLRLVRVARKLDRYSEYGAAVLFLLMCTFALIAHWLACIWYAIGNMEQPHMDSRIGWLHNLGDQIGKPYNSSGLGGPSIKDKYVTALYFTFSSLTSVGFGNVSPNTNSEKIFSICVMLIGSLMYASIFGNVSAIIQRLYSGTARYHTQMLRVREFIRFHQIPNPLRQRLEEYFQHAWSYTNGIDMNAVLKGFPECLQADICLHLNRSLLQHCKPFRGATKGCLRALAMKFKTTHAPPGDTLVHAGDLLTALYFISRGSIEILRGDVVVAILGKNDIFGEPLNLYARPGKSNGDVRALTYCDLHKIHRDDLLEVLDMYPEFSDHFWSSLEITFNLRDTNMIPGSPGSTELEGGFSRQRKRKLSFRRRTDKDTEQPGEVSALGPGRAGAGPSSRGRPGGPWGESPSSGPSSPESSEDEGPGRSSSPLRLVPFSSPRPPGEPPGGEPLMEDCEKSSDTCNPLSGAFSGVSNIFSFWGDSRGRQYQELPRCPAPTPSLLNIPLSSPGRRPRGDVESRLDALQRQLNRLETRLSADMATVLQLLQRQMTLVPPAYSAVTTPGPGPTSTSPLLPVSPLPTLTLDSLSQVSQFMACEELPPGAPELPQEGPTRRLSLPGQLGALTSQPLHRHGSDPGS

Row | Structure (SMILES) | hERG current change (%, negative = inhibition) at 10uM [%]
1 | COc1ccc(CCNC(=O)c2cc3c(=O)n4ccccc4nc3n(C3CCCCC3)c2=N)cc1OC | -76.6
2 | O=C(CCc1nnc2ccc(N3CCC4(CC3)OCCO4)nn12)N1CCCCC1 | 16.7
3 | CC(=O)Nc1ccc(NC(=O)CSc2ccc3nnc(-c4cccnc4)n3n2)cc1 | 2.95
4 | Cc1nn(C)c(C)c1CCC(=O)NC1CC(C)(C)Cc2c1cnn2-c1ccccc1 (centres unmarked) | -28.1
5 | Cc1ccc([N+](=O)[O-])cc1S(=O)(=O)N1CCN(C)CC1 | 0.51
6 | CCCC[C@@H]1C[C@H]1[C@@H](NC(=O)c1ccco1)c1ccc(C(=O)OC)cc1 | -34
7 | COC(/C=C/Nc1ccc(OC)cc1)=C(C#N)C#N | -59.9
8 | CC1(C)CC(NCCC(c2ccccc2)c2ccco2)CCO1 (centres unmarked) | -52.5
9 | COc1ccc(N(C)S(=O)(=O)c2cccc(C(=O)Nc3nc(C)c(C(C)=O)s3)c2)cc1 | 7.14
10 | Cc1ccccc1NCC(=O)N/N=C/c1c(C)c(C(=O)c2ccc(Cl)cc2)n2ccccc12 | -4.11
11 | CC1CC(C)CN(S(=O)(=O)c2ccc3c(c2)oc(=O)n3CC(=O)N(C)Cc2ccccc2)C1 (centres unmarked) | 7.04
12 | CCN(CC)S(=O)(=O)c1ccc(N2CCOCC2)c(NCC(=O)Nc2ccc(F)cc2)c1 | 12.3
13 | Cc1cccc(NC(=O)COc2coc(CN3CCN(Cc4ccccc4)CC3)cc2=O)c1 | -65
14 | CCCN(CC(=O)Nc1ccccc1C)C(=O)C1CCN(c2ncnc3sc(C)c(C)c23)CC1 | -76.2
15 | OC(CNC1Cc2ccccc2C1)COc1ccc(Cl)cc1 (centres unmarked) | -68.8
16 | Cc1ccc(-c2nn3nnnc3c3ccccc23)cc1 | 14.3
17 | Cc1ccc(CN=C(N)Nc2nc(C)cc(C)n2)cc1.Cl | -76.1
18 | O=C(Nc1cccc(Cl)c1)c1nc[nH]c1C(=O)N1CCc2ccccc2C1 | -15.6
19 | Cc1ncc(CN2CCCC(C(=O)c3ccc(C(C)(C)C)cc3)C2)s1 (centres unmarked) | -72.8
20 | CC(C(=O)N1CCc2ccccc21)N1CCN(Cc2ccccc2)CC1 (centres unmarked) | -34
21 | CCC(C)c1ccc(NC(=O)CC(C)=O)cc1 (centres unmarked) | 4.93
22 | Cc1ccc(Cn2c(C3CCCN3c3nc(C)cs3)nc3cc(C(F)(F)F)ccc32)cc1 (centres unmarked) | 0.159
23 | Nc1nc(N2CCN(c3ccccc3)CC2)n[nH]1 | 4.2
24 | O=S(=O)(NNC(=S)NCC1CCCO1)c1cc(Cl)ccc1Cl (centres unmarked) | 9.42
25 | O=C(COc1ccc([N+](=O)[O-])cc1)Nc1ccc(N2CCN(C(=O)c3ccco3)CC2)cc1 | 6.27
26 | Cc1ccc(-n2c(=O)[nH]c3cc(C(=O)NC4CCN(Cc5ccccc5)CC4)ccc3c2=O)cc1 | 11.2

Row | Structure (SMILES) | hERG current change (%, negative = inhibition) at 10uM [%]
27 | O=C(C1CC1)N(Cc1ccco1)c1nc(-c2ccccc2)cs1 | -8.62
28 | Cc1ccccc1CSc1nnc(-c2ccco2)n1Cc1ccco1 | -75.4
29 | CNC(=O)C(=O)NCCN1CCN(S(=O)(=O)c2ccc3ccccc3c2)CC1 | 29.3
30 | [O-][n+]1onc2c1CCC1N(O)C(c3ccccc3)CC21O (centres unmarked) | 14.7
31 | Cc1c[nH]c2cccc(OCC(O)CNC(C)(C)C)c12.Cl (centres unmarked) | -8.91
32 | O=C(NC1CCCC1)c1ccc(CSc2nc3ccncc3n2Cc2ccc(F)cc2)cc1 | -40.7
33 | C/C(=N\NC(=O)c1cccc(Br)c1)c1ccc(Br)cc1 | 16
34 | C=CCC(=O)NC1CC(C)(C)Cc2c1cnn2-c1ccc(C)cc1 (centres unmarked) | -69.7
35 | Cc1ccc2nccc(C(=O)N3CCCC(N4CCN(c5ccc(F)cc5)CC4)C3)c2c1 (centres unmarked) | -48.5
36 | COc1ccc(-c2cn(-c3ccccc3)c(=S)[nH]2)cc1OC | 16.1
37 | CNc1ccccc1C(=O)OCC(=O)N(CCOC)c1c(N)n(CC(C)C)c(=O)[nH]c1=O | 9.81
38 | COC(=O)c1[nH]c2ccccc2c1NC(=O)CN1CCN(c2cccc(Cl)c2)CC1 | 6.84
39 | CCN(C(=O)CSc1nc(N)cc(=O)[nH]1)c1c(N)n(Cc2ccccc2)c(=O)[nH]c1=O | 2.41
40 | CC(=O)N(CCCN(C)C)c1nc2ccc(C)cc2s1.Cl | -7.07
41 | O=S(=O)(NCCOc1ccccc1Cl)c1ccc2oc3ccccc3c2c1 | 3.52
42 | CO[C@@H]1[C@@H](O[C@@H]2O[C@H](C)[C@@H](O[C@H]3C[C@@](C)(OC(=O)CC(C)C)[C@@H](O)[C@H](C)O3)[C@H](N(C)C)[C@H]2O)[C@@H](CC=O)C[C@@H](C)[C@@H](O)C=CC=CC[C@@H](C)OC(=O)C[C@H]1OC(C)=O | -6.51
43 | Cc1ccccc1COC(=O)c1cc([N+](=O)[O-])ccc1N1CCOCC1 | -18.8
44 | Cc1cc(NC(=O)COC(=O)CSc2nc3cc(Cl)ccc3n2Cc2ccccc2)no1 | -19.9
45 | CCOC(=O)C1CCN(Cc2cc(C(C)C)c(O)c(C(C)C)c2)CC1 | -41.3
46 | COc1ccc(-n2c(C)cc(C(=O)Cn3nc(C(=O)O)c4ccccc4c3=O)c2C)cc1 | -1.43
47 | CC(C)c1ccc(NC(=O)CNC(=O)Cn2cnc3ccccc3c2=O)cc1 | 3.21
48 | COC(=O)C1=C(C)N(Cc2ccccc2)C(=O)N[C@H]1c1cccc(C(F)(F)F)c1 | -8.04
49 | Nc1c(Cl)c(Cl)nc(C(=O)OCC(=O)NCc2ccccc2)c1Cl | -18.2
50 | COc1ccccc1NC(=O)N1CCN(c2cccc(C(F)(F)F)c2)CC1 | -76.6
51 | O=C(/C=C/c1ccco1)N1CCN(S(=O)(=O)/C=C/c2ccccc2)CC1 | -45
52 | COc1cc(/C=C(/C(=O)c2cccs2)c2nc3ccccc3[nH]2)cc(OC)c1O | -56.1

Row | Structure (SMILES) | hERG current change (%, negative = inhibition) at 10uM [%]
53 | CCCn1nnc(NC(=O)COc2ccc(C3CCCCC3)cc2)n1 | -31.1
54 | CC(=O)NC(=O)NC1CSCC1OC(C)=O (centres unmarked) | 15.8
55 | N/C(=N/[N+](=O)[O-])N1CCN(C(=O)Oc2ccc([N+](=O)[O-])cc2)CC1 | -36.5
56 | O=C(COC(=O)c1cnccn1)c1cccc([N+](=O)[O-])c1 | 14.4
57 | CN(C)CCOc1ccccc1C(C)(C)C.O=C(O)C(=O)O | 5.47
58 | CCN1CCN(C(=O)c2ccc(Cl)c(S(=O)(=O)N3CCCCC3)c2)CC1 | -69.8
59 | CC(C)CCn1c(=O)c2ccccc2n2c(CN3C(=O)NC4(CCC(C)CC4)C3=O)nnc12 (centres unmarked) | -72.1
60 | COc1ccc(N(C(=O)c2snc(C(N)=O)c2N)C(C(=O)NC2CCCC2)c2cc(OC)ccc2OC)c(OC)c1 (centres unmarked) | 20.9
61 | CC1CCN(CCc2nc3cc(NS(=O)(=O)c4ccccc4)ccc3n2C)CC1 | -65.5
62 | COC(=O)CC(NC(=S)NC(=O)c1ccccc1)c1ccc(Br)cc1 (centres unmarked) | 6.8
63 | CCCCCCC1CC(/C(C)=N\NC(N)=O)OC1=O (centres unmarked) | -53
64 | ClCC1NCC(c2ccccc2Cl)c2c1[nH]c1ccccc21 (centres unmarked) | 0.482
65 | CCc1ccc(CN2CCC(Oc3ccc(C(=O)N4CCCCC4)cc3)CC2)cc1 | -78.4
66 | COC(=O)CCSc1cc([N+](=O)[O-])cc2c1c(C1OCCS1)nn2-c1ccccc1 (centres unmarked) | 3.61
67 | COc1ccc(Oc2coc3c(CN(C)C)c(O)ccc3c2=O)cc1 | 17.7
68 | CCOC(=O)N1CCN(C(=O)COc2cccc3c2CCN(Cc2ccccc2F)C3=O)CC1 | -31.4
69 | Cc1sc2ncnc(N3CCC(C(=O)Nc4ccccc4C(C)(C)C)CC3)c2c1C | -15.2
70 | NC(=O)CCN1CCN(Cc2nc(C(c3ccccc3)c3ccccc3)no2)CC1 | -25.6
71 | CCO[C@H]1OC(C(=O)O)=C[C@@H](c2cn(C(C)=O)c3ccccc23)[C@@H]1CCCO | 18.2
72 | O=C(c1ccc(Cl)c(S(=O)(=O)N2CCOCC2)c1)N1CCN(c2ccccc2F)CC1 | -15.1
73 | O=C(CN1CCN(Cc2ccccc2)CC1)NC(c1ccccc1)c1ccccc1.O=C(O)C(=O)O | -59.8
74 | CCC(c1nnnn1CCOC)N1CCN(C(=O)c2ccco2)CC1.Cl (centres unmarked) | 9.17
75 | c1nc(N2CCCC2)c2[nH]cnc2n1 | -3.15
76 | C=CCNC(=O)C1CC2Cn3c(nc4cc(Cl)c(Cl)cc43)C2N1C (centres unmarked) | -35.4
77 | CC(=O)Nc1ccc(OS(=O)(=O)c2cc(Cl)ccc2C)cc1 | -6.02
